# Results from publication PMC7862700, “An all-to-all approach to the identification of sequence-specific readers for epigenetic DNA modifications on cytosine”.
# Key:
# Assay in all cases: DAPPL (digital affinity profiling via proximity ligation, sequencing); 10 mM Tris-HCl pH 7.5, 50 mM NaCl, 1 mM DTT, 4% glycerol, room temperature, 30 min; GST-TFs on glutathione beads, 16-mer random dsDNA library, 0.1% formaldehyde crosslink after washing; high values mean tight binding
# FEV = target: T1, FEV (Homo sapiens, UniProt Q99581 1-238); conditions: protein: recombinant; tags: N-terminal GST; dsDNA, one strand shown
# T1 sequence: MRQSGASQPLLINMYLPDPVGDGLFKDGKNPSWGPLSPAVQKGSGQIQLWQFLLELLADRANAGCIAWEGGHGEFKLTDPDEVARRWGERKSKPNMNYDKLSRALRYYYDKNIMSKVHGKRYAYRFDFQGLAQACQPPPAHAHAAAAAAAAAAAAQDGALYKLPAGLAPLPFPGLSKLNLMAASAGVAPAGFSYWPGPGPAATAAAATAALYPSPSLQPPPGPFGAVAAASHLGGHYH
# How it was run: (§1)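 Beads coated with glutathione captured GST-fused human transcription factors that had been expressed in yeast, and the factors were then given DNA barcodes and pooled with a tag-only sample. The pools were incubated with 200 nmole of a random double-stranded 16-mer DNA library in Tris/NaCl/DTT/glycerol buffer for 30 min at room temperature, washed, crosslinked with 0.1% formaldehyde and proximity-ligated with BsaI/T4 ligase at 37 °C for 1 h. PCR amplification and Illumina NextSeq500 sequencing came last. Binding signal is each hexamer's read frequency for a factor divided by its frequency for the tag-only sample.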
# ETV5 = ETV5 (Homo sapiens, UniProt P41161 1-510); conditions: protein: recombinant; tags: N-terminal GST; dsDNA, one strand shown
# Sequence of ETV5 (P41161 whole entry): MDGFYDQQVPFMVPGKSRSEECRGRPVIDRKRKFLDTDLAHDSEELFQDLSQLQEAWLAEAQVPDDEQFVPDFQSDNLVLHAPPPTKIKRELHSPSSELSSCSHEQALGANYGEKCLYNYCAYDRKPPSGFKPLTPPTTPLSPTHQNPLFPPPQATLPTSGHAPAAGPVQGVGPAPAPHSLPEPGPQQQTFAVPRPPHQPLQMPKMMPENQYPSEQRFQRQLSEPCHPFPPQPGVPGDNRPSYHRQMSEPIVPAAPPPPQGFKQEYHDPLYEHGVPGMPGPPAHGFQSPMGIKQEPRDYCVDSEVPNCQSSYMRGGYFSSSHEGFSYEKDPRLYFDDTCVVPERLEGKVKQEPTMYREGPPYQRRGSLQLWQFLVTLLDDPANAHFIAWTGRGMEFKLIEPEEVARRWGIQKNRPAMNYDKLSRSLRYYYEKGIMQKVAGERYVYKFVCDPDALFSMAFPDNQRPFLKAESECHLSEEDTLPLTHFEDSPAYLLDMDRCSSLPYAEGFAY
# How it was run: as §1
# HSF1 = HSF1 (Homo sapiens, UniProt Q00613 1-529); conditions: protein: recombinant; tags: N-terminal GST; chain copies: 3; dsDNA, one strand shown
# Sequence of HSF1 (Q00613 whole entry): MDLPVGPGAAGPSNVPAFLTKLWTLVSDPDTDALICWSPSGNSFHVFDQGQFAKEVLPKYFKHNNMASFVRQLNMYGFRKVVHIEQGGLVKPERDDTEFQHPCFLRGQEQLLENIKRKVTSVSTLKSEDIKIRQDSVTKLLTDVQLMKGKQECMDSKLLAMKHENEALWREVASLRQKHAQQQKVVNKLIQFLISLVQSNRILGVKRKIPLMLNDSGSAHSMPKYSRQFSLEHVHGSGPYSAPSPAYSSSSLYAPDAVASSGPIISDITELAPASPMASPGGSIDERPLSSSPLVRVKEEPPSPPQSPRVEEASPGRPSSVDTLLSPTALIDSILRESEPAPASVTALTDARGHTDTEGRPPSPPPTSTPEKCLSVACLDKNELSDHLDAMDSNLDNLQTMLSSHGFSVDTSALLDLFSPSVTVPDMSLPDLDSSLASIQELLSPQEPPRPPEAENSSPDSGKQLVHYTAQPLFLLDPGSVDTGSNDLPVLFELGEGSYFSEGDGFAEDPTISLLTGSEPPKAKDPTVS
# How it was run: as §1
# SPIC = target: T2, SPIC (Homo sapiens, UniProt Q8N5J4 1-248); conditions: protein: recombinant; tags: N-terminal GST; dsDNA, one strand shown
# T2 sequence: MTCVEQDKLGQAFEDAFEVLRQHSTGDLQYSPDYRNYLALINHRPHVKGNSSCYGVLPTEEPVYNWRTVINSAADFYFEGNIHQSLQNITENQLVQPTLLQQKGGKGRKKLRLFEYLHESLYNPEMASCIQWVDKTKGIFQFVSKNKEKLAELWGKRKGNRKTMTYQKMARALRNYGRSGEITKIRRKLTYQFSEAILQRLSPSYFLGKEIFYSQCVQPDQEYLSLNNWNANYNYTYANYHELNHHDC
# How it was run: as §1
# ELF4 = ELF4 (Homo sapiens, UniProt Q99607 1-663); conditions: protein: recombinant; tags: N-terminal GST; dsDNA, one strand shown
# Sequence of ELF4 (Q99607 whole entry): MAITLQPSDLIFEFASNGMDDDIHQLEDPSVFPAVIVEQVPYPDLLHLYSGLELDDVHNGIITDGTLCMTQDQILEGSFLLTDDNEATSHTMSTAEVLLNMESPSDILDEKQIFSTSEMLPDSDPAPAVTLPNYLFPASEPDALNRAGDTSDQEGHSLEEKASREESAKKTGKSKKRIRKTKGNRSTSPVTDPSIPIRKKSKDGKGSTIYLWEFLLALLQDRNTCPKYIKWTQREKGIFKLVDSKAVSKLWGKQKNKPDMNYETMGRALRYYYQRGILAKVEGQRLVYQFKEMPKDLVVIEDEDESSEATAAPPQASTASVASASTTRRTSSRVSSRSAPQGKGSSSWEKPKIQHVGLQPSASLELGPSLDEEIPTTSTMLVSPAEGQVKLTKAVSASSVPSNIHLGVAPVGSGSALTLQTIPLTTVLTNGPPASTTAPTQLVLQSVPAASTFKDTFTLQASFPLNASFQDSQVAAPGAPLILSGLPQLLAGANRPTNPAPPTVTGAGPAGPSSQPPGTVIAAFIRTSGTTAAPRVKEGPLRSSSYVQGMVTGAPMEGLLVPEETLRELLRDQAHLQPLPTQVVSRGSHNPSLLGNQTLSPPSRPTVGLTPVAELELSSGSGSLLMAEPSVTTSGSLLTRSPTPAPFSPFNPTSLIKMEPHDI
# How it was run: as §1
# ELK4 = target: T3, ELK4 (Homo sapiens, UniProt P28324-2 1-405); conditions: protein: recombinant; tags: N-terminal GST; dsDNA, one strand shown
# T3 sequence: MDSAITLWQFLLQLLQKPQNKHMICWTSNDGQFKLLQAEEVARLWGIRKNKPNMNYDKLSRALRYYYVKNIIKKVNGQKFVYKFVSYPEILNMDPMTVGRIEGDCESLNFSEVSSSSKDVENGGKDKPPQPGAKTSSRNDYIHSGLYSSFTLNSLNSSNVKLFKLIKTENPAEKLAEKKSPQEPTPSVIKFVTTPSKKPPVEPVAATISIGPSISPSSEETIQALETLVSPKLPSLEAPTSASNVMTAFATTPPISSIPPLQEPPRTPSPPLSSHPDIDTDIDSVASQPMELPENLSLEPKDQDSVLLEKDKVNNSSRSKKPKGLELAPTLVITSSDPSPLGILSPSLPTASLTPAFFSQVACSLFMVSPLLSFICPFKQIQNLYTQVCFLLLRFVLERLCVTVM
# How it was run: as §1
# ETV2 = target: T4, ETV2 (Homo sapiens, UniProt O00321 1-342); conditions: protein: recombinant; tags: N-terminal GST; dsDNA, one strand shown
# T4 sequence: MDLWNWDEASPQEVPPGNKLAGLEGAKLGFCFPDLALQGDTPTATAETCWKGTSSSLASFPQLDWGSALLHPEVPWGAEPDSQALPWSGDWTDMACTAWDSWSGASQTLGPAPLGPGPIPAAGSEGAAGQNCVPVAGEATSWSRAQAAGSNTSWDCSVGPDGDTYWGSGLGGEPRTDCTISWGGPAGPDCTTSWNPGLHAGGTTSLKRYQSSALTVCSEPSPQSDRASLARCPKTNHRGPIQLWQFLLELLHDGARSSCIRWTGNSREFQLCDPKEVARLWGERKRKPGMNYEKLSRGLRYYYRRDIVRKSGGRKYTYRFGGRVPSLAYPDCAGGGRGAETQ
# How it was run: as §1
# ELF3 = target: T5, ELF3 (Homo sapiens, UniProt P78545 1-371); conditions: protein: recombinant; tags: N-terminal GST; dsDNA, one strand shown
# T5 sequence: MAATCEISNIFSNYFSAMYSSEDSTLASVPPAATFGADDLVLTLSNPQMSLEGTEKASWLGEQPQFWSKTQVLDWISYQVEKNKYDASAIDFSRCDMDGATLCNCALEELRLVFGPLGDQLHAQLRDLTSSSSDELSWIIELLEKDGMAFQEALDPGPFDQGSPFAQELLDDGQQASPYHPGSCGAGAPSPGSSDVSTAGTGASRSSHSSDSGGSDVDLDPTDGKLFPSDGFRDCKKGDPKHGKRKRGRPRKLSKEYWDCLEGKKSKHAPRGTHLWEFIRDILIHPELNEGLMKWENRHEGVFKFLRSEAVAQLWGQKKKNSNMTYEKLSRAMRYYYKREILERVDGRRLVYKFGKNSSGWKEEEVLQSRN
# How it was run: as §1
# CRX = CRX (Homo sapiens, UniProt O43186 1-299); conditions: protein: recombinant; tags: N-terminal GST; dsDNA, one strand shown
# Sequence of CRX (O43186 whole entry): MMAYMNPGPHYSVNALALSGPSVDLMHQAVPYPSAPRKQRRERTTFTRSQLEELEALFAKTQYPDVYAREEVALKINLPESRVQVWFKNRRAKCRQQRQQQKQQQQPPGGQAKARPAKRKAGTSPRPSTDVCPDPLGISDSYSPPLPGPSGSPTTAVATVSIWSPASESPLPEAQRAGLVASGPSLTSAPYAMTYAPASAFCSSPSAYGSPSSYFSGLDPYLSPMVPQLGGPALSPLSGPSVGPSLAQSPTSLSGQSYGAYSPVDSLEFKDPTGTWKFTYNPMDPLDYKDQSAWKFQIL
# How it was run: as §1
# ETV1 = ETV1 (Homo sapiens, UniProt P50549 1-477); conditions: protein: recombinant; tags: N-terminal GST; dsDNA, one strand shown
# Sequence of ETV1 (P50549 whole entry): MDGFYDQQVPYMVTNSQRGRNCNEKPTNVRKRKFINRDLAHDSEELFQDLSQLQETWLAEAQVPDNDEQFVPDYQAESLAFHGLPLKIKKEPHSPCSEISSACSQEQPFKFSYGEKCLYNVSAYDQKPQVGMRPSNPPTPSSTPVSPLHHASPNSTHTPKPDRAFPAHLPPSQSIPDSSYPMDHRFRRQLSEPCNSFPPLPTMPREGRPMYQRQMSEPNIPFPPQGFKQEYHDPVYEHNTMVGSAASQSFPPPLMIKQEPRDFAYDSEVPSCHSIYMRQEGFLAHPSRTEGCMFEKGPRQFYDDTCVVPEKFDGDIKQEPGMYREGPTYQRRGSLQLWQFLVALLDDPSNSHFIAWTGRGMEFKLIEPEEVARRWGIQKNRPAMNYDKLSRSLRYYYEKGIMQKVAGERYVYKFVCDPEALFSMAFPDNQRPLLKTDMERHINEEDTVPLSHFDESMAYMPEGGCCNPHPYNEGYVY
# How it was run: as §1
# ERF = target: T6, ERF (Homo sapiens, UniProt P50548 1-548); conditions: protein: recombinant; tags: N-terminal GST; dsDNA, one strand shown
# T6 sequence: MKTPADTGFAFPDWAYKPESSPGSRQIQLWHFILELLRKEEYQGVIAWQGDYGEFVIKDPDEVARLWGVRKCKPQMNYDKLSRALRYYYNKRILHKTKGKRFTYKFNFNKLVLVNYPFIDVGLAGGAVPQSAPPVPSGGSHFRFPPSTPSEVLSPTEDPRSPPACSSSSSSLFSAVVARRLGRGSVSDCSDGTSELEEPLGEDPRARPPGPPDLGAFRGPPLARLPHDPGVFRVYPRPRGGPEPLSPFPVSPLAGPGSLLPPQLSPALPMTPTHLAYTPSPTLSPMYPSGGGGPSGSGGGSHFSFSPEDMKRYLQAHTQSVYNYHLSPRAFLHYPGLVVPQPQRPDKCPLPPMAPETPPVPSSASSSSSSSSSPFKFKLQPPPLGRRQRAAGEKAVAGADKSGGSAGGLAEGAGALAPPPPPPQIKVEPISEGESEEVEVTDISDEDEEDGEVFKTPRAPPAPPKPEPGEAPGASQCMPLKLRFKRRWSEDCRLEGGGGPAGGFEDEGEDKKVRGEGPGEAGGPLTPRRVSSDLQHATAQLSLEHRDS
# How it was run: as §1
# ETV3L = target: T7, ETV3L (Homo sapiens, UniProt Q6ZN32 1-361); conditions: protein: recombinant; tags: N-terminal GST; dsDNA, one strand shown
# T7 sequence: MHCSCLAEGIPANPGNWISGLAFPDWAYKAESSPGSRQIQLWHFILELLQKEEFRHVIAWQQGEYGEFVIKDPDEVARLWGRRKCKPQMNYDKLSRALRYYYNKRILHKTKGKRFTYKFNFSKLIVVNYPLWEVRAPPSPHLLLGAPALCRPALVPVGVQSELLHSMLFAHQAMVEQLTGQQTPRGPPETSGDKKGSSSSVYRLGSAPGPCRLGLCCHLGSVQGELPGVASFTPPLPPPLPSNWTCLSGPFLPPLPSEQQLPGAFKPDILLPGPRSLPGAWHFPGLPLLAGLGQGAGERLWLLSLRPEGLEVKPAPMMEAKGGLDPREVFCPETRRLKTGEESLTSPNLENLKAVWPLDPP
# How it was run: as §1
# ETS2 = target: T8, ETS2 (Homo sapiens, UniProt P15036 1-469); conditions: protein: recombinant; tags: N-terminal GST; dsDNA, one strand shown
# T8 sequence: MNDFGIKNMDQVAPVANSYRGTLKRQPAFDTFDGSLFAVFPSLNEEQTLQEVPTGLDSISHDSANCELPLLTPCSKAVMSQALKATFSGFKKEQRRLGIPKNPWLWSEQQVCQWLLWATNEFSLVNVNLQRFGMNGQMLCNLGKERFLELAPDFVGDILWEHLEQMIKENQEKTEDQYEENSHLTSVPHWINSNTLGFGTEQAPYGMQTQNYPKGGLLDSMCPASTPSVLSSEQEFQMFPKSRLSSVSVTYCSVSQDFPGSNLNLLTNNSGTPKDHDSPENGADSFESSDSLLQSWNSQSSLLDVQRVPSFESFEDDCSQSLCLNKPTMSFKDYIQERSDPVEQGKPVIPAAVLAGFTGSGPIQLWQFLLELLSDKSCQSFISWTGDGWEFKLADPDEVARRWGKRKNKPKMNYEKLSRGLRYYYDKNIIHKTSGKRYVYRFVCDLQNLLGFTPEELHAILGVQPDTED
# How it was run: as §1
# SPDEF = target: T9, SPDEF (Homo sapiens, UniProt O95238 1-335); conditions: protein: recombinant; tags: N-terminal GST; dsDNA, one strand shown
# T9 sequence: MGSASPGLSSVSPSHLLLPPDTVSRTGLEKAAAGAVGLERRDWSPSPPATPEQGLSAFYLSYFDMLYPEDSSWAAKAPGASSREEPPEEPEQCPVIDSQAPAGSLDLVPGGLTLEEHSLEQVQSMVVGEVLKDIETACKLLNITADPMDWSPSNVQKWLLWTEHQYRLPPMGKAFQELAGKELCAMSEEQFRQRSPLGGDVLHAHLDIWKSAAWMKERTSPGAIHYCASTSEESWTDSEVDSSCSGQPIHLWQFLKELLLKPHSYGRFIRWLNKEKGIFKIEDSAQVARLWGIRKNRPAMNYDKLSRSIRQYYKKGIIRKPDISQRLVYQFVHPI
# How it was run: as §1
# ETV7 = target: T10, ETV7 (Homo sapiens, UniProt Q9Y603 1-341); conditions: protein: recombinant; tags: N-terminal GST; dsDNA, one strand shown
# T10 sequence: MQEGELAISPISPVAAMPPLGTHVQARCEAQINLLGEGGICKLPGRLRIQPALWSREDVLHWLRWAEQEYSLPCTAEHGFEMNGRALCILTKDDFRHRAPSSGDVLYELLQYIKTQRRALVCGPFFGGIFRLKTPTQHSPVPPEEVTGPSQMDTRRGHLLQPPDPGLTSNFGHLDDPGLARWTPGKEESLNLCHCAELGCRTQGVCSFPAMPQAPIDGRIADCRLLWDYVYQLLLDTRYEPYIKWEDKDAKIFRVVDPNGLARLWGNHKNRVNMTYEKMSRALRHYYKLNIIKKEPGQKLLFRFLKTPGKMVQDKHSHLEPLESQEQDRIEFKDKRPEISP
# How it was run: as §1
# ELF5 = target: T11, ELF5 (Homo sapiens, UniProt Q9UKW6-2 1-255); conditions: protein: recombinant; tags: N-terminal GST; dsDNA, one strand shown
# T11 sequence: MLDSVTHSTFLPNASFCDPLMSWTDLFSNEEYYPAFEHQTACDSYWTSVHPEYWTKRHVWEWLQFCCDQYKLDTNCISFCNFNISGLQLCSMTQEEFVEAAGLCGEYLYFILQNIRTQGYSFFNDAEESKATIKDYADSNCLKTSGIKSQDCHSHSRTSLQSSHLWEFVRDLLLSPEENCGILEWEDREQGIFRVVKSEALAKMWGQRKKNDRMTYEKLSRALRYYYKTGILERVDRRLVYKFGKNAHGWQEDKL
# How it was run: as §1
# ETV3 = target: T12, ETV3 (Homo sapiens, UniProt P41162-2 1-143); conditions: protein: recombinant; tags: N-terminal GST; dsDNA, one strand shown
# T12 sequence: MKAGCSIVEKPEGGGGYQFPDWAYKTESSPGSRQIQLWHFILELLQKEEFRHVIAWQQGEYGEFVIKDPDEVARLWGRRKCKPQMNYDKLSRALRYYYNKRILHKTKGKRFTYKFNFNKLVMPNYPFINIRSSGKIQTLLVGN
# How it was run: as §1
# ETV6 = ETV6 (Homo sapiens, UniProt P41212 1-452); conditions: protein: recombinant; tags: N-terminal GST; dsDNA, one strand shown
# Sequence of ETV6 (P41212 whole entry): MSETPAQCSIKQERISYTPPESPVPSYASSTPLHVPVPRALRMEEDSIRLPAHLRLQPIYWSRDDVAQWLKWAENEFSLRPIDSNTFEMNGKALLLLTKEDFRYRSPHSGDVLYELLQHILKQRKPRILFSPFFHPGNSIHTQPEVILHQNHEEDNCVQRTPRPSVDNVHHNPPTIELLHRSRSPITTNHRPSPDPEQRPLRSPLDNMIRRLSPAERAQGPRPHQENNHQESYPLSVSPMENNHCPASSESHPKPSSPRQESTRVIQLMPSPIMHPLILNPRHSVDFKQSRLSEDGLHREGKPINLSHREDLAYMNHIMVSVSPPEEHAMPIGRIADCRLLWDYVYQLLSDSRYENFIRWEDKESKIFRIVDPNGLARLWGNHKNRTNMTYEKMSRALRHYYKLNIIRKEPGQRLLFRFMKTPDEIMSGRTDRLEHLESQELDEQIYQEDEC
# How it was run: as §1
sequence,measurement,setting,value
TGGCCT,binding signal,FEV,"1.54 fold enrichment (6-mer frequency, TF over GST control)"
same,binding signal,ETV5,"1.4 fold enrichment (6-mer frequency, TF over GST control)"
same,binding signal,HSF1,"1.32 fold enrichment (6-mer frequency, TF over GST control)"
same,binding signal,SPIC,"1.26 fold enrichment (6-mer frequency, TF over GST control)"
same,binding signal,ELF4,"1.51 fold enrichment (6-mer frequency, TF over GST control)"
same,binding signal,ELK4,"1.53 fold enrichment (6-mer frequency, TF over GST control)"
same,binding signal,ETV2,"1.46 fold enrichment (6-mer frequency, TF over GST control)"
same,binding signal,ELF3,"1.47 fold enrichment (6-mer frequency, TF over GST control)"
same,binding signal,CRX,"1.31 fold enrichment (6-mer frequency, TF over GST control)"
same,binding signal,ETV1,"1.27 fold enrichment (6-mer frequency, TF over GST control)"
same,binding signal,ERF,"1.38 fold enrichment (6-mer frequency, TF over GST control)"
same,binding signal,ETV3L,"1.37 fold enrichment (6-mer frequency, TF over GST control)"
same,binding signal,ETS2,"1.32 fold enrichment (6-mer frequency, TF over GST control)"
same,binding signal,SPDEF,"1.42 fold enrichment (6-mer frequency, TF over GST control)"
same,binding signal,ETV7,"1.42 fold enrichment (6-mer frequency, TF over GST control)"
same,binding signal,ELF5,"1.33 fold enrichment (6-mer frequency, TF over GST control)"
same,binding signal,ETV3,"1.35 fold enrichment (6-mer frequency, TF over GST control)"
same,binding signal,ETV6,"1.5 fold enrichment (6-mer frequency, TF over GST control)"
